According to PubChem BioAssay (EPA / NIEHS):
Several values for one entry are separate records, joined by “and”; a condition that tells them apart may be missing. Equal values may be shown once. Some structures have more than one record in an assay (separate samples or runs), and their calls can disagree. Activity calls are given as the source filed them. The calls were made as follows: active = hit-call score of the fitted dose curve at least 0.9, where 1 is the maximum; inactive = score below 0.9.

Key:
[1] = ATG_CRE_CIS: Attagene CIS-FACTORIAL HepG2 Assay for human cAMP Responsive Element (CRE) binding protein 3 (AID 2282926); conditions: HepG2 CRE cis-reporter, Attagene multiplexed mRNA; actives raise or lower the signal
Method in brief: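 Liver-derived HepG2, transfected with a CRE-containing reporter panel, exposed 24 h; transcript levels sized and quantified by capillary electrophoresis of labelled amplicons; signal changes either way referenced to vehicle.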

[2] = target: CCAAT/enhancer-binding protein beta (Homo sapiens) (UniProt P17676); experiment: ATG_C_EBP_CIS: Attagene CIS-FACTORIAL HepG2 Assay for human CCAAT/Enhancer Binding Protein (C/EBP) beta (AID 2282927); conditions: HepG2 Attagene cis-factorial transcription factor reporter; actives raise or lower the signal
Method in brief: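 Endogenous C/EBPb-driven reporter transcripts measured in transfected human HepG2 cells at 24 h via RT-PCR and capillary electrophoresis of labelled fragments. Activity fitted in both directions relative to DMSO baseline.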

[3] = ATG_CMV_CIS: Attagene CIS-FACTORIAL HepG2 Assay for human CMV (Internal Marker) (AID 2282928); conditions: HepG2 CMV promoter reporter, transcription factor profiling; actives raise or lower the signal;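 also: endpoint acts as a background internal control marker rather than a target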
Method in brief: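 24 h chemical treatment, HepG2 with transient multi-reporter transfection; RNA → oligo(dT) RT → PCR → 6-FAM extension → HpaI digest → CE fluorescence. Bidirectional fit, DMSO negative control.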

[4] = ATG_DR4_LXR_CIS: Attagene CIS-FACTORIAL HepG2 Assay for human Liver X Receptor (LXR), DR4 submotif (AID 2282929); conditions: HepG2 Attagene DR4 cis-reporter, mRNA transcription; actives raise or lower the signal
Method in brief: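 Measures endogenous transcription factor activity via a DR4-driven reporter transcript in human HepG2 cells. Compounds incubated 24 h; mRNA quantified by RT-PCR and capillary electrophoresis, analysed as gain or loss of signal versus DMSO.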

[5] = target: Aryl hydrocarbon receptor (Homo sapiens) (UniProt P35869); experiment: ATG_Ahr_CIS: Attagene CIS-FACTORIAL HepG2 Assay for human Aryl Hydrocarbon Receptor (Ahr) (AID 2282930); conditions: HepG2 AhR cis-factorial reporter transcription; actives raise or lower the signal
Method in brief: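 Reporter mRNA levels, quantified by RT-PCR and fluorescent capillary electrophoresis, reflect endogenous AhR transcriptional activity in HepG2 cells carrying transfected cis-promoter reporter constructs. Readout at 24 h post-dose; gain or loss fitted against DMSO baseline.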

[6] = ATG_AP_1_CIS: Attagene CIS-FACTORIAL HepG2 Assay for human Activator Protein 1 (AP-1) (AID 2282931); conditions: HepG2 Attagene cis-factorial AP-1 reporter mRNA; actives raise or lower the signal
Method in brief: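 Bidirectional concentration-response fitting against DMSO controls. Underlying signal: reporter mRNA from cis-promoter constructs in transiently transfected HepG2, measured after 24 h by RT-PCR and capillary electrophoresis.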

[7] = ATG_AP_2_CIS: Attagene CIS-FACTORIAL HepG2 Assay for human Activator Protein 2 (AP-2) (AID 2282932); conditions: HepG2 AP-2 cis-reporter, Attagene transcription factor profiling; actives raise or lower the signal
Method in brief: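 Transiently transfected HepG2 cells are exposed to chemical for 24 h. Reporter transcripts are then measured as fluorescence following RT-PCR and capillary separation, and gain- or loss-of-signal is fitted relative to DMSO.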

[8] = ATG_BRE_CIS: Attagene CIS-FACTORIAL HepG2 Assay for human Bone Morphogenetic Protein (BMP) Response Element (BRE) (AID 2282933); conditions: HepG2 BMP response element reporter, Attagene transcription factor profiling; actives raise or lower the signal
Method in brief: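 HepG2 cells transiently transfected with multiplexed cis-element reporter units were dosed with chemical for 24 h. Reporter mRNA was measured by RT-PCR with fluorescent labelling, HpaI digestion and capillary electrophoresis; bidirectional fitting relative to DMSO.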

[9] = target: Retinoic acid receptor alpha (Homo sapiens) (UniProt P10276); experiment: ATG_DR5_RAR_CIS: Attagene CIS-FACTORIAL HepG2 Assay for human Retinoic Acid Receptor Alpha (RARE), DR5 submotif (AID 2282934); conditions: HepG2 Attagene cis-factorial RARE DR5 reporter, mRNA; actives raise or lower the signal;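 as to AC50: reporter responds to endogenous RAR alpha beta and gamma in HepG2 not RARA alone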
Method in brief: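 Reporter transcripts from a DR5-regulated unit, measured via RT-PCR plus capillary electrophoresis, reflect endogenous RAR activity in transiently transfected human HepG2 liver cells. Exposure lasted 24 h; gain or loss of signal scored against DMSO.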

[10] = target: Transcription factor E2F1 (Homo sapiens) (UniProt Q01094); experiment: ATG_E2F_CIS: Attagene CIS-FACTORIAL HepG2 Assay for human E2F Transcription Factor 1 (AID 2282935); conditions: HepG2 Attagene cis-reporter, E2F reporter RNA transcripts; actives raise or lower the signal
Method in brief: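 Fluorescent RT-PCR products, digested with HpaI for 2 h at 37 C, are separated by capillary electrophoresis. Source RNA comes from transfected HepG2 cultures treated for 24 h.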

[11] = APR_HepG2_CellLoss_72hr: Apredica 72-hour HepG2 Assay for Cell Loss (AID 2282915); conditions: high-content imaging
Method in brief: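 Cell number comes from Hoechst 33342-labelled nuclei, imaged at 20x after 3.7% formaldehyde fixation. Dosing was 0.39–200 uM, ten concentrations in duplicate, 0.5% DMSO final, for 72 h. Bidirectional fit relative to DMSO baseline.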

[12] = APR_HepG2_P-H2AX_72hr: Apredica 72-hour HepG2 Assay for H2AX Phosphorylation (AID 2282916); conditions: imaging, actives raise or lower the signal;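 also: phospho-histone H2A.x immunostain intensity per cell marking DNA damage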
Method in brief: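 Phospho-H2A.x imaging endpoint in HepG2 after 72 hr compound exposure (0.39–200 uM, duplicate wells). Activity derived by bidirectional curve fitting with DMSO as baseline.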

[13] = APR_HepG2_MitoMembPot_72hr: Apredica 72-hour HepG2 Assay for Mitochondrial Membrane Potential (AID 2282917); conditions: imaging, actives raise or lower the signal
Method in brief: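 Membrane potential read by MitoTracker Red CMXRos (250 nM, 30 min, pre-fixation) fluorescence imaging of HepG2 after 72 hr exposure. Ten concentrations, 0.39–200 uM, duplicate wells, 0.5% DMSO; fitted in both directions against DMSO baseline.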

[14] = APR_HepG2_MicrotubuleCSK_72hr: Apredica 72-hour HepG2 Assay for Microtubule CSK Stabilty (AID 2282919); conditions: HepG2 microtubule cytoskeleton, high-content imaging, actives raise or lower the signal
Method in brief: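 High-content imaging of alpha-tubulin staining in fixed HepG2 cells after 72 hr treatment with ten concentrations from 0.39 to 200 uM (0.5% DMSO). Fitting was bidirectional against DMSO; taxol served as positive control.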

[15] = APR_HepG2_P-H2AX_24hr: Apredica 24-hour HepG2 Assay for H2AX Phosphorylation (AID 2282920); conditions: high-content imaging, actives raise or lower the signal
Method in brief: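 Human HepG2 liver cells, treated 24 hr with test chemicals (0.39–200 uM, final DMSO 0.5% v/v), are fixed and co-stained for phospho-H2A.x and c-Jun with Hoechst. Imaged intensity is fitted in both directions against DMSO controls.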

[16] = APR_HepG2_StressKinase_72hr: Apredica 72-hour HepG2 Assay for Stress Kinase (AID 2282921); conditions: HepG2 stress kinase (phospho-c-Jun) imaging, actives raise or lower the signal
Method in brief: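 Stress kinase signal reflects nuclear phospho-c-Jun staining in fixed, permeabilized cells exposed 72 h to compound at 0.39–200 uM; DMSO-normalized, fitted for increases or decreases.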

[17] = APR_HepG2_StressKinase_24hr: Apredica 24-hour HepG2 Assay for Stress Kinase (AID 2282922); conditions: HepG2 stress kinase (phospho-c-Jun) imaging, actives raise or lower the signal
Method in brief: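 High-content imaging of phospho-c-Jun immunofluorescence in fixed, permeabilized HepG2 cells after 24 h dosing. Ten concentrations, 0.39 to 200 uM, run in duplicate at 0.5% v/v DMSO; gain or loss of signal versus DMSO.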

[18] = APR_HepG2_p53Act_72hr: Apredica 72-hour HepG2 Assay for p53 Activation (AID 2282923); conditions: high-content imaging, actives raise or lower the signal;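 also: average cellular p53 protein immunofluorescence intensity in HepG2 cells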
Method in brief: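 Fixed-cell p53 staining (sheep primary, Cy5 secondary) measured by fluorescence imaging following 72 hr treatment at 0.39–200 uM in 0.5% DMSO; DMSO served as negative control and baseline.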

[19] = APR_HepG2_MitoMass_72hr: Apredica 72-hour HepG2 Assay for Mitochondrial Mass (AID 2282924); conditions: high-content imaging, actives raise or lower the signal;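 also: MitoTracker Red CMXRos stain intensity per cell imaged as mitochondrial mass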
Method in brief: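 Readout is imaged MitoTracker Red (250 nM, 30 min, pre-fixation) signal, fitted bidirectionally against DMSO baseline. Human HepG2 liver cells received compound 0.39–200 uM in duplicate for 72 hr, final DMSO 0.5%.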

[20] = APR_HepG2_NuclearSize_72hr: Apredica 72-hour HepG2 Assay for Nuclear Size (AID 2282925); conditions: high-content imaging, actives raise or lower the signal
Method in brief: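 Nuclear size was read by high-content imaging of Hoechst 33342 stain after formaldehyde fixation. Compounds ran 72 h on HepG2 at 0.39 to 200 uM, with final DMSO 0.5% v/v. Curves fitted both directions relative to DMSO control.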

Measured: AC50

Chain of Aryl hydrocarbon receptor (Homo sapiens) (P35869 whole entry, looked up): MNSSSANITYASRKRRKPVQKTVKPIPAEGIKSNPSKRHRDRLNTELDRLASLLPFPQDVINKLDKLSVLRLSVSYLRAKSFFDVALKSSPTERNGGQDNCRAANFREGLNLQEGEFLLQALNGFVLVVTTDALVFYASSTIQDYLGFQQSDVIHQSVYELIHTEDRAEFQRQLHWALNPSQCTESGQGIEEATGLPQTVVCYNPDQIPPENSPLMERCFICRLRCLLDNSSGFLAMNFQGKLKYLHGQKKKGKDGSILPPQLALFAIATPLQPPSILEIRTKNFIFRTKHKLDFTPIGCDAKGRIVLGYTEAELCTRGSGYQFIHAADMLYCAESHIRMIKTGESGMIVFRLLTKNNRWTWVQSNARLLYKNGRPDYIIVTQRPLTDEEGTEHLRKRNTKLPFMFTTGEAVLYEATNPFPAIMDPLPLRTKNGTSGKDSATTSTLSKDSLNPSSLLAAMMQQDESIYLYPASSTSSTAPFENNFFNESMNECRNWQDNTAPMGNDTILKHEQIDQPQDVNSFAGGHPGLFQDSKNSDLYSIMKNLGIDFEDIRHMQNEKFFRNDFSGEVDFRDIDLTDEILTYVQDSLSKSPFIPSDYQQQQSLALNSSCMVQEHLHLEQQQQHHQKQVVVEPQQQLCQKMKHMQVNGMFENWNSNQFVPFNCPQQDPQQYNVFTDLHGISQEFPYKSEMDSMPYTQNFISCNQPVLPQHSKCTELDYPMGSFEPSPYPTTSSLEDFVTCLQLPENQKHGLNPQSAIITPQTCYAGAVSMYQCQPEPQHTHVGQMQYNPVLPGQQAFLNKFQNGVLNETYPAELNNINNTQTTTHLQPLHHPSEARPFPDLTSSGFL
Chain of CCAAT/enhancer-binding protein beta (Homo sapiens) (P17676 whole entry, looked up, the tested form may be a part): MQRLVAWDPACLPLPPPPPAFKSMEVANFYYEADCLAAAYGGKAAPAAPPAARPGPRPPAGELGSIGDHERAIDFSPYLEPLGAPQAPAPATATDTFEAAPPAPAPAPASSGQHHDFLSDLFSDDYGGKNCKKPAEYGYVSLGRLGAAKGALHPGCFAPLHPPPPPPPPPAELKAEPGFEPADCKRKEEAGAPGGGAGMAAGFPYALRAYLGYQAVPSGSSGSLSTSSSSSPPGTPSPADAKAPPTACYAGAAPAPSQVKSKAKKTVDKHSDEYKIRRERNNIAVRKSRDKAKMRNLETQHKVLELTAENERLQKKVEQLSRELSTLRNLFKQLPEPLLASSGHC
Chain of Retinoic acid receptor alpha (Homo sapiens) (P10276 whole entry, looked up): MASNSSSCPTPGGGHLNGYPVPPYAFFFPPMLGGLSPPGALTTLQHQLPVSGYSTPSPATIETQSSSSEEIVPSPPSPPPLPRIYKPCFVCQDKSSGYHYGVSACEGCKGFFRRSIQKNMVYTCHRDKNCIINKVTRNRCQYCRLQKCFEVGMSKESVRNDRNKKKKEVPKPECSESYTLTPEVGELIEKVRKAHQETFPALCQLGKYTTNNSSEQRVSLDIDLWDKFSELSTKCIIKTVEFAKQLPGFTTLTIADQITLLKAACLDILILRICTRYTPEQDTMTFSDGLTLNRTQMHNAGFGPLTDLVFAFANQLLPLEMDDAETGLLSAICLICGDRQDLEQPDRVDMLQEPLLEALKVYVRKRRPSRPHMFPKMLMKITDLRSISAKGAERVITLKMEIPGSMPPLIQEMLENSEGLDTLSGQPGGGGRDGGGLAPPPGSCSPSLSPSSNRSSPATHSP
Chain of Transcription factor E2F1 (Homo sapiens) (Q01094 whole entry, looked up): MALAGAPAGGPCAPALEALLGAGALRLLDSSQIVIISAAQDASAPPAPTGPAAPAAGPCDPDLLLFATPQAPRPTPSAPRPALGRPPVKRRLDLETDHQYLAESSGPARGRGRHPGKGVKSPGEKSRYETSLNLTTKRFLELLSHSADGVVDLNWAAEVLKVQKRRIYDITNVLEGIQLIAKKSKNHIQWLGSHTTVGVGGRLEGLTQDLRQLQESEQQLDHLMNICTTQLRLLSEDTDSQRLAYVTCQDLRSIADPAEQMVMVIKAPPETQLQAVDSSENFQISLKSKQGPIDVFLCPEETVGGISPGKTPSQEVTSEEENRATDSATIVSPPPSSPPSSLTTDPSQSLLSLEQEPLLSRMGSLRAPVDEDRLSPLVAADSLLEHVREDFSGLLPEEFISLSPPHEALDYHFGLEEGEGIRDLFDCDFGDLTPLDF

CC(C)c1cccc(C(C)C)c1O
inactive: [1] | [2] | [3] | [4] | [5] | [6] | [7] | [8] | [9] | [10]

CCC(=O)C(CC(C)N(C)C)(c1ccccc1)c1ccccc1 (stereo unspecified)
active: [11] 73.6 µM | [12] 73.5 µM | [14] 81.3 µM | [16] 78.9 µM | [18] 69.8 µM | [4] 92.4 µM
not listed: [7] | [8]
inactive: all other assays above

O=C(Nc1ccc2[nH]ccc2c1)c1cc2cc(F)ccc2n1Cc1cccc(F)c1
active: [11] 17.2 µM | [12] 27.8 µM | [13] 1.02 µM | [15] 38.8 µM | [18] 19 µM | [19] 26.9 µM | [2] 20.3 µM | [3] 11 µM | [4] 7.44 µM | [6] 7.29 µM
inactive: all other assays above

O=C(O)C(F)(F)C(F)(F)C(F)(F)C(F)(F)C(F)(F)C(F)(F)C(F)(F)C(F)(F)C(F)(F)C(F)(F)F
active: [11] 83.3 µM | [12] 90.6 µM | [15] 71.5 µM | [17] 73.8 µM | [18] 85.3 µM | [19] 72.9 µM | [2] 172 µM | [3] 50.4 µM and 31.3 µM | [4] 24.6 µM and 13.1 µM | [6] 23.9 µM | [7] 55.8 µM | [9] 129 µM
inactive: [13] | [14] | [16] | [20] | [1] | [2] | [5] | [6] | [7] | [9] | [10]

Cn1sc(Cl)cc1=O
active: [11] 104 µM | [12] 109 µM | [13] 120 µM | [14] 135 µM | [15] 110 µM | [16] 111 µM | [18] 106 µM | [19] 163 µM | [5] 67.3 µM
inactive: [17] | [20] | [2] | [3] | [4] | [6] | [8] | [9] | [10]

CN(C)N=O
not listed: [1]
inactive: all other assays above

COc1cc(-c2ccc(N)c(OC)c2)ccc1N
active: [11] 56.5 µM | [12] 24.8 µM | [13] 14.3 µM | [14] 42.1 µM | [15] 50.8 µM | [18] 35.2 µM | [1] 31 µM and 29.3 µM | [2] 14.8 µM and 36.5 µM | [3] 10.5 µM and 27.8 µM | [9] 2.98 µM and 19.8 µM
inactive: [11] | [12] | [13] | [14] | [15] | [16] | [17] | [18] | [19] | [20] | [4] | [6] | [8] | [10]

CC(C)(C)c1cc(O)ccc1O
active: [11] 144 µM | [19] 108 µM | [20] 110 µM | [1] 151 µM | [2] 79.7 µM | [3] 64.7 µM | [4] 24.9 µM | [5] 1.85 µM | [6] 66.7 µM | [8] 19.8 µM | [10] 66.5 µM
inactive: [12] | [13] | [14] | [15] | [16] | [17] | [18] | [9]

COP(=S)(OC)Oc1ccc(S(=O)(=O)N(C)C)cc1
inactive: [1] | [2] | [3] | [4] | [5] | [6] | [7] | [8] | [9] | [10]

C[C@@H]1C[C@@H]([C@H](O)CC2CC(=O)NC(=O)C2)C(=O)[C@@H](C)C1
active: [11] 0.415 µM | [14] 1.11 µM | [18] 4.8 µM | [2] 1.31 µM [middle of 4 runs] | [3] 0.286 µM | [6] 24.1 µM and 11.9 µM | [8] 16.6 µM and 5.79 µM and 22.8 µM | [10] 573 nM and 632 nM
inactive: [12] | [13] | [15] | [16] | [17] | [19] | [20] | [3] | [6] | [8] | [10]

CC12CC1(C)C(=O)N(c1cc(Cl)cc(Cl)c1)C2=O (stereo unspecified)
not listed: [7] | [9]
inactive: all other assays above

C=CC(=O)OCCCCCC(C)C
active: [11] 92.1 µM
not listed: [7]
inactive: all other assays above

CC(C)(OO)c1ccccc1
active: [11] 59.9 µM | [12] 56.7 µM | [15] 69.3 µM | [16] 49.4 µM | [18] 45.7 µM | [9] 48.2 µM
not listed: [1]
inactive: all other assays above
